{"source": "PubChem BioAssay AID1259416", "about": "(Broad Institute, 2018)", "note": "Hit rate of the full screen: of about 69,000 compounds, about 2,600 (3.8%) were called active. Many of the other results were omitted from the sample, so actives are more common in it than they were. A number with no mark means an inactive call. Cut-off read from the data, not from the text of the source: active = activity change below about -70% (passing the limit was not always enough); inconclusive = no clear call, values can overlap the other calls."}
{"experiment": "T. gondii growth inhibition with IFN-gamma, primary screen, cell-based (AID 1259416);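 note: host cells are HeLa cells infected with Toxoplasma gondii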", "settings": "Toxoplasma gondii growth in IFN-gamma-treated host cells; hits give low values; concentration not given here"}
{"smiles": "CCOC(=O)c1c(C(F)(F)F)cc(-c2ccccc2)nc1C", "activity change, negative = inhibition": "12.4%"}
{"smiles": "c1ccc2ncc(-c3ccncn3)cc2c1", "activity change, negative = inhibition": "1.85%"}
{"smiles": "CC(C)(C)CN1CC2CN(C(=O)Nc3ccccc3)CC21", "note": "(centres undefined)", "activity change, negative = inhibition": "-37.8%"}
{"smiles": "COc1cccc2[nH]c(C(=O)N3CCCC(c4cc(CN(C)C)n(C)n4)C3)cc12", "note": "(centres undefined)", "activity change, negative = inhibition": "5.73%"}
{"smiles": "CCN(CC)c1ncnc2c1cnn2CC(=O)NCc1ccccc1", "activity change, negative = inhibition": "-95.8% (active)"}
{"smiles": "O=C(CC1CCN(Cc2ccccn2)CC1)Nc1ccc(OC2CCCC2)cc1", "activity change, negative = inhibition": "-69.9%"}
{"smiles": "Cc1nc2c(c(=O)[nH]1)CCN(C(=O)c1c(-c3ccccc3Cl)noc1C)C2", "activity change, negative = inhibition": "11.4%"}
{"smiles": "Cc1nc2ccccc2c(=O)n1-c1cccc2ccccc12", "activity change, negative = inhibition": "0.633%"}
{"smiles": "Cc1cc(C)cc(C(=O)Nc2ccc(-c3nc(Cn4cc(C)cn4)c(C)o3)cc2)c1", "activity change, negative = inhibition": "2.92%"}
{"smiles": "COCC12CCCOC1CCN(S(=O)(=O)C1CC1)C2", "note": "(centres undefined)", "activity change, negative = inhibition": "5.49%"}
{"smiles": "Cc1ccc(NC(=O)CC(=O)NCCc2cnc[nH]2)cc1Cl", "activity change, negative = inhibition": "5.77%"}
{"smiles": "O=S(=O)(c1ccc(F)c(F)c1)N1CCC2(CC1)Nc1ccc(Cl)cc1-n1cccc12", "activity change, negative = inhibition": "17.6%"}
{"smiles": "O=C(NCc1cccnc1)c1ccc(N2CCC(NC3C4CC5CC(C4)CC3C5)CC2)cc1", "note": "(centres undefined)", "activity change, negative = inhibition": "5.88%"}
{"smiles": "CCCC(=O)NCCc1sc(-c2cccc(F)c2)nc1C", "activity change, negative = inhibition": "257%"}
{"smiles": "Cc1cccc(Cc2c(C)[nH]n(-c3nc4ccccc4[nH]3)c2=O)c1", "activity change, negative = inhibition": "-124% (active)"}
{"smiles": "O=C(CN1CCN(c2ccccn2)CC1)Nc1ccc(Br)cc1", "activity change, negative = inhibition": "-9%"}
{"smiles": "Cc1noc(C)c1S(=O)(=O)Nc1cccc2c1O[C@H](CN(C)Cc1ccc(C(F)(F)F)cc1)[C@H](C)CN([C@@H](C)CO)C2=O", "activity change, negative = inhibition": "25.4%"}
{"smiles": "S=C(NCCCc1cnc[nH]1)NCCCN(Cc1ccc(Cl)c(Cl)c1)c1ccc(Br)cn1", "activity change, negative = inhibition": "-78.1% (active)"}
{"smiles": "CC(C)(C)CC(=O)OCC(=O)[C@@]1(O)CCC2C3CCC4=CC(=O)C=C[C@]4(C)C3[C@@H](O)C[C@@]21C", "note": "(some centres undefined)", "activity change, negative = inhibition": "6.39%"}
{"smiles": "CCc1ccc(NC(=O)c2c(O)c3cccnc3n(-c3ccccc3)c2=O)cc1", "activity change, negative = inhibition": "86%"}
{"smiles": "N#Cc1ccc(C(=O)N2CCC3C2CCC(=O)N3c2cccnc2)cc1", "note": "(centres undefined)", "activity change, negative = inhibition": "-20.1%"}
{"smiles": "Cc1ccc(CN2CCC3(CC2)CC(NC(=O)C2CC2)CCO3)cc1C", "note": "(centres undefined)", "activity change, negative = inhibition": "-5.15%"}
{"smiles": "O=C(C1CC=CC1)N1CCC2(CCN(Cc3cccc(F)c3)CC2)C1", "activity change, negative = inhibition": "-9.86%"}
{"smiles": "Cc1ccsc1C(=O)Nc1ccc(-c2nc(Cn3cccn3)c(C)o2)cc1", "activity change, negative = inhibition": "-12.6%"}
{"smiles": "COc1ccc(CCCOC(Cn2ccnc2)c2ccc(OC)cc2)cc1", "note": "(centres undefined)", "activity change, negative = inhibition": "-83.3% (active)"}
{"smiles": "CC(C)c1cc(C2CCN(C(=O)Cc3c[nH]c4ccccc34)CC2)[nH]n1", "activity change, negative = inhibition": "5.9%"}
{"smiles": "O=C(Cn1ncc2c(N3CCN(c4ccccn4)CC3)ncnc21)NCc1ccc(F)c(Cl)c1", "activity change, negative = inhibition": "-16.9%"}
{"smiles": "O=C(Nc1ccc(C(F)(F)F)cn1)Nc1ccc(-c2ccccc2)s1", "activity change, negative = inhibition": "-27.9%"}
{"smiles": "COCCc1noc(CN2CCCC2c2ccccn2)n1", "note": "(centres undefined)", "activity change, negative = inhibition": "8.04%"}
{"smiles": "CC1CCN(C(=O)c2cc(=O)n(CC(=O)Nc3ccc(C(C)C)cc3)c3ccccc23)CC1", "activity change, negative = inhibition": "-28.9%"}
{"smiles": "COc1cccc(C(=O)Nc2ccc(-c3nc(Cn4nc(C)c(C)c4C)c(C)o3)cc2)c1", "activity change, negative = inhibition": "-97.6% (active)"}
{"smiles": "CC(=O)NC1(c2ccc(F)cc2)CCN(Cc2ccc(Oc3ncccn3)cc2)CC1", "activity change, negative = inhibition": "9.39%"}
{"smiles": "CCCNc1ncc(-c2nccn2CC2CCOCC2)cn1", "activity change, negative = inhibition": "0.573%"}
{"smiles": "Cc1cccc2[nH]nc(-c3cc(NCCN(C)C)nc4[nH]ccc34)c12", "activity change, negative = inhibition": "-0.259%"}
{"smiles": "COc1ccc(CN2C(=O)CO[C@H]3CN(C(=O)NC4CC4)C[C@@H]32)cc1", "activity change, negative = inhibition": "15.8%"}
{"smiles": "CCOc1cccc(CC(=O)N2CCc3c([nH]c4ccccc34)C2c2ccc(F)cc2)c1OCC", "note": "(centres undefined)", "activity change, negative = inhibition": "-74.9% (active)"}
{"smiles": "COc1ccc(S(=O)(=O)Nc2ccc3c(c2)C(=O)N([C@@H](C)CO)C[C@H](C)[C@H](CN(C)Cc2ccc(C(F)(F)F)cc2)OCCCC[C@@H](C)O3)cc1", "activity change, negative = inhibition": "-47%"}
{"smiles": "CCN(CC)Cc1cnc2n1CCN(Cc1csc(C)n1)CC2", "activity change, negative = inhibition": "4.3%"}
{"smiles": "O=C(NCc1ccc(F)cc1)c1c(O)c2cccnc2n(-c2cccc(F)c2)c1=O", "activity change, negative = inhibition": "-108% (active)"}
{"smiles": "Cn1ccnc1-c1c(-c2ccccc2)ncn1CC(O)Cc1ccccc1", "note": "(centres undefined)", "activity change, negative = inhibition": "-0.253%"}
{"smiles": "Cc1ccc(S(=O)(=O)Nc2ccc3c(c2)C(=O)N([C@H](C)CO)C[C@@H](C)[C@H](CN(C)S(=O)(=O)c2cccs2)OCCCC[C@@H](C)O3)cc1", "activity change, negative = inhibition": "-131% (active)"}
{"smiles": "CC(=O)N1CCn2c(-c3cnn(C)c3)cnc2C12CCN(S(=O)(=O)C1CC1)CC2", "activity change, negative = inhibition": "7.11%"}
{"smiles": "O=C(NC1CCCCC1)c1nc(Nc2ccccc2)c2ccccc2n1", "activity change, negative = inhibition": "-55.7%"}
{"smiles": "COc1ccc(-c2cccc(-c3nnc(C)s3)c2)c(OC)c1", "activity change, negative = inhibition": "-81.9% (active)"}
